In the library only some 1.2% were active in any assay of this set; here they are far more common.
NOD2-RIPK2 inh – inhibitors of human NOD2-RIPK2 interaction; actives 0.38% (n = 360,000); AID 624267; CHO BLA complementation NOD2-RIPK2, CCF4 ratio; inhibition, % at 4.98 µM; in the data active means inhibition above about 21%
NPR1 activator – GC-A (human) enzyme activation; HEK293 GC-A cells, cGMP TR-FRET, EC30 ANP; 0% at EC30 ANP, 100% saturating ANP; activation, % at 10 µM; actives 0.14% (n = 370,000); AID 1671463; in the data active means activation above about 40%
GC-B act – GC-B (human) receptor activation; P20594; HEK293-GC-B cells, CNP EC30, cGMP TR-FRET; 0% at EC30 CNP, 100% saturating CNP; activation, % at 10 µM; actives 0.11% (n = 370,000); AID 1920062;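 active means activation at 10 µM reaching about 35% in either raw or pattern-adjusted values, limit read from the data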
TLR9-MyD88 block – blocks human TLR9 binding to MyD88. Q9NR96+Q99836. CHO BLA complementation TLR9-MyD88, CCF4 FRET ratio. inhibition, % at 4.98 µM. actives 0.21% (n = 340,000). AID 504734;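 active means inhibition above the mean over all tested compounds plus 3 SD, cut at about 21% in these data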
Neddylation inh – inhibitors of human cullin neddylation. P61081+Q13564. inhibition, % at 25 µM. actives 0.58% (n = 360,000). TR-FRET cullin neddylation, biochemical; in the data active means inhibition above about 36%
TLR4-MyD88 BLA – blocks binding of human TLR4 to MyD88; HeLa CL3-4 TLR4/MyD88 BLA complementation, FRET ratio; inhibition, % at 8.4 µM; actives 0.18% (n = 200,000); AID 861; in the data active means inhibition above about 25%
Target sequence (O00206 whole entry, looked up): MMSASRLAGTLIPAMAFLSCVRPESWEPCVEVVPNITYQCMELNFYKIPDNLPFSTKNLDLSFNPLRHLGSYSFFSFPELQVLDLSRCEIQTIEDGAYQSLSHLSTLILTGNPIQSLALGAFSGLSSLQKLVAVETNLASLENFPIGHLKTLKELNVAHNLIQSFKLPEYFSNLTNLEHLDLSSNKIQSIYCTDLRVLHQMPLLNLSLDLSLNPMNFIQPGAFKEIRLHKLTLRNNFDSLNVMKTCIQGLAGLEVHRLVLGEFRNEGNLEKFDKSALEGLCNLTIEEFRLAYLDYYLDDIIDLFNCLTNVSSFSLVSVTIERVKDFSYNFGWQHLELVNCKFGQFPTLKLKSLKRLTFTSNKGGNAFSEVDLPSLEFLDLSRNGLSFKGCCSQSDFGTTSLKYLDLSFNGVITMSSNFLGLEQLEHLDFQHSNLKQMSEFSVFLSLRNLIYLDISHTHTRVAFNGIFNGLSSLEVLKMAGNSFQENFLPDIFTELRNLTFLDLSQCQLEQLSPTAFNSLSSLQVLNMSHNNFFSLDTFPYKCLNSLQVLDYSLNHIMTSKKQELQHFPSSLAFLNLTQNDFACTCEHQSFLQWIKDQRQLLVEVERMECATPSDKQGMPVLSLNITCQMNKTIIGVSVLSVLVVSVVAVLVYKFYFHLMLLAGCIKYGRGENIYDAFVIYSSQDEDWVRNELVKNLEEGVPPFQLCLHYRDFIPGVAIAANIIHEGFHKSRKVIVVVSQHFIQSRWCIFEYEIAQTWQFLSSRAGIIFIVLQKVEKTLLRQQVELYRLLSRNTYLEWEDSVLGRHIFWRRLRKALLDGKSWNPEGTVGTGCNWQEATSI
Target sequence (Q99836 whole entry, looked up): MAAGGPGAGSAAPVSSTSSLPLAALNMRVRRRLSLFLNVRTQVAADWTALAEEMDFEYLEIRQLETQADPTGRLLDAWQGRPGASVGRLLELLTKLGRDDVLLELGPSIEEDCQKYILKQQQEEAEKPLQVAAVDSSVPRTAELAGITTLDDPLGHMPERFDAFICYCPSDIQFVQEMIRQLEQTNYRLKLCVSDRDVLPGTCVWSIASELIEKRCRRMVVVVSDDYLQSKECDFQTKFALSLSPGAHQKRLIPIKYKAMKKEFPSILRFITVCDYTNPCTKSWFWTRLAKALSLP
Neddyl inh conf – cullin neddylation inhibition, confirmation. actives 13% (n = 1,800). TR-FRET cullin neddylation biochemical assay. AID 652217. shares compounds with Neddylation inh. calls only at 25 µM; in the data active means inhibition above about 40%;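 further: neddylation substrate is the cullin 1 ring ligase complex with SKP2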
Each line names hits and unclear results; the compound was inactive in the other large screens (follow-up assays come after a bar, where shown).

O=C(Nc1ccc(-c2cn3ccccc3n2)cc1)c1ccc(Cl)cc1	none
Cc1cccc(C)c1NC(=O)C(CCc1ccccc1)N1CCN(CCN(C)C)CC1 (configuration not stated)	none (no result: NOD2-RIPK2 inh, TLR9-MyD88 block, Neddylation inh, TLR4-MyD88 BLA)
Nc1[nH]c(C(=O)c2ccc(Cl)cc2)c(-c2ccc(Br)cc2)c1C(=O)NCc1ccc(Cl)cc1Cl	none (no result: NOD2-RIPK2 inh, TLR9-MyD88 block, Neddylation inh, TLR4-MyD88 BLA)
O=C(c1cc2nc(-c3ccco3)cc(C(F)(F)F)n2n1)N1CCCCCC1	Neddylation inh 55.7
Nc1ccc(C(=O)N/N=C2\CCCc3c2[nH]c2ccccc32)cc1	Neddylation inh 45 | Neddyl inh conf inactive
COC(=O)C1CC(=O)N(c2ccc(C)cc2)C1 (configuration not stated)	none
O=C(NCCc1ccccc1)OCc1cn(Cc2ccc(C(F)(F)F)cc2)nn1	none (no result: NOD2-RIPK2 inh, TLR9-MyD88 block, Neddylation inh, TLR4-MyD88 BLA)
COc1ccc(C(=O)NC(=S)NNC(=O)[C@H]2C[C@@H]2c2ccccc2)cc1OC	Neddylation inh 39.4 (no result: TLR4-MyD88 BLA) | Neddyl inh conf inactive
COC(=O)C1=C(C)Nc2[nH]c(=S)[nH]c(=O)c2C1c1ccc(OC)cc1 (configuration not stated)	none
O=C(N/N=C/c1ccc([N+](=O)[O-])o1)c1ccncc1	Neddylation inh 43.3 (no result: TLR9-MyD88 block, TLR4-MyD88 BLA) | Neddyl inh conf inactive
Cc1ccc2c(c1)c1c3n2CCN(C(=O)C2CC2)C3CCC1 (configuration not stated)	Neddylation inh 45 | Neddyl inh conf inactive
CC(C)CC[n+]1ccn(-c2nc3ccccc3nc2[N-]S(=O)(=O)c2ccccc2)c1	Neddylation inh 45.3 | Neddyl inh conf inactive
CCNc1nc2c(c(=O)n(Cc3ccccc3)c(=O)n2C)n1Cc1ccccc1	GC-B act 40.2
COC(=O)C1=C(C)N(C)C(=NCc2ccc3c(c2)OCO3)NC1c1cccc(F)c1 (configuration not stated)	none (no result: NOD2-RIPK2 inh, TLR9-MyD88 block, Neddylation inh, TLR4-MyD88 BLA)
Cc1nc2c(C#N)cnn2c2c1CCN2CC1CCCO1 (configuration not stated)	Neddylation inh 43.1 | Neddyl inh conf inactive
C[C@@H]1CN([C@@H](C)CO)C(=O)c2cccc(NC(=O)Nc3cccc4ccccc34)c2O[C@H]1CN(C)S(=O)(=O)c1ccc(Cl)cc1	none (no result: NOD2-RIPK2 inh, TLR9-MyD88 block, Neddylation inh, TLR4-MyD88 BLA)
COc1ccc(CCNC(=O)c2ccc3nc4cc(Cl)ccc4c(=O)n3c2)cc1OC	Neddylation inh 39 (no result: TLR4-MyD88 BLA) | Neddyl inh conf inactive
Cc1cc(F)ccc1S(=O)(=O)Nc1ccccc1C(=O)NC1CCN(Cc2ccccc2)CC1	Neddylation inh 46.7 (no result: TLR4-MyD88 BLA) | Neddyl inh conf active
N#Cc1cccnc1N1CCN(C(=O)c2ccco2)CC1	Neddylation inh 48.9 (no result: TLR4-MyD88 BLA) | Neddyl inh conf inactive
COC(=O)c1ccc2c(C)c(C(C)(C)O)[nH]c2c1	none (not shown: Neddylation inh, TLR4-MyD88 BLA)
N#C/C(=C\c1c(Cl)cccc1Cl)c1nc2ccccc2[nH]1	Neddylation inh 46.0 (no result: TLR4-MyD88 BLA) | Neddyl inh conf active
CCc1ccc(-c2cc(C(=O)NCc3ccccn3)c3ccccc3n2)cc1	none
CCn1cnc2c1c(=O)n(Cc1csc(-c3ccccc3)n1)c(=O)n2Cc1ccccc1	GC-B act 50.7
COc1ccc(-c2cc(C(=O)Nc3ccc(OC)c(OC)c3)no2)cc1	Neddylation inh 40 (no result: TLR4-MyD88 BLA) | Neddyl inh conf inactive
O=C(CSc1cccc2cccnc12)Nc1cc(C(=O)O)cc(C(=O)O)c1	Neddylation inh 48.6 (no result: TLR4-MyD88 BLA) | Neddyl inh conf active
O=c1c2ccccc2nc2c3ccccc3cnn12	Neddylation inh 43.8 | Neddyl inh conf inactive
CCCCC(=O)N(C)c1c(C)nc2ccc(C(=O)N3CCCCC3)cn12	none (no result: TLR9-MyD88 block, TLR4-MyD88 BLA)
CC(C)CC(=O)c1c(O)c(C=O)c(O)c2c1O[C@@]1(C)[C@@H](C2)C[C@H]2C[C@@H]1C2(C)C	none (no result: TLR4-MyD88 BLA)
CC(=O)Nc1nonc1-c1nc2ccccc2n1CCC#N	Neddylation inh 45 | Neddyl inh conf inactive
Cc1ccc(-n2nc3cc(C)c(N)cc3n2)cc1	none (not shown: Neddylation inh)
Cc1ccccc1-c1cc2nc(C)c(Cl)c(=O)n2[nH]1	Neddylation inh 50 (no result: TLR4-MyD88 BLA) | Neddyl inh conf inactive
Cc1cc(C(=O)N2CCN(c3ncccc3C#N)CC2)no1	none (no result: TLR4-MyD88 BLA)
COC1=CC(=O)C[C@@H](C)[C@]12Oc1c(Cl)c(OC)cc(OC)c1C2=O	Neddylation inh 46.0 (no result: TLR4-MyD88 BLA)
COc1cc(/C=N\NC(=O)c2ccc(-c3ccccc3)cc2)cc(Br)c1O	Neddylation inh 45 (no result: TLR4-MyD88 BLA) | Neddyl inh conf inactive
Cc1ccc(CNC(=O)c2cc(C3CC3)nc3c2cnn3C(C)C)cc1	NPR1 activator 40, GC-B act 50, Neddylation inh 43 (no result: TLR4-MyD88 BLA) | Neddyl inh conf inactive
Cc1ccc(NC(=O)CNC(=O)C23CC4CC(CC(C4)C2)C3)nc1	none (no result: TLR4-MyD88 BLA)
C[C@@H]1CN([C@@H](C)CO)C(=O)c2cc(NS(=O)(=O)c3ccc(F)cc3)ccc2O[C@@H](C)CCCCO[C@H]1CN(C)C(=O)NC1CCCCC1	none (no result: TLR4-MyD88 BLA)
CCC(=O)Nc1nnc(/C=C/c2ccccc2)s1	Neddylation inh 46.6 (no result: TLR4-MyD88 BLA) | Neddyl inh conf inactive
c1nc2sc3c(c2c2nnnn12)CCCC3	none
CN(C)CCN(Cc1cc2cc3c(cc2[nH]c1=O)OCO3)C(=S)NCC1CCCO1 (configuration not stated)	Neddylation inh 41.2 | Neddyl inh conf inactive
C=CCOC(=O)C1=C(C)NC(=S)NC1/C=C/c1ccccc1 (configuration not stated)	NPR1 activator 42.9
COCC1CCCCN1Cc1cn(-c2ccccc2)nc1-c1ccc2c(c1)OCO2 (configuration not stated)	Neddylation inh 44.9 | Neddyl inh conf inactive
CCC(=O)c1cccc2c1N=CC1=C(CC(C)(C)CC1=O)N2	Neddylation inh 42.3
Cc1ccccc1CCNC(=O)c1cc(C2CC2)nc2c1cnn2C(C)C	none (not shown: Neddylation inh, TLR4-MyD88 BLA)
Cc1ccc(Nc2c(-c3ccc(N4CCOCC4)cc3)nc3cnccn23)cc1	none (not shown: Neddylation inh, TLR4-MyD88 BLA)
COc1ccc(N2CCN(C(=O)COCC(=O)O)CC2)cc1	none
CC1CCCC(NC(=O)c2ccc(COc3ccccc3)o2)C1C (configuration not stated)	none (no result: TLR4-MyD88 BLA)
O=C(c1cc2nc(-c3ccccc3)cc(C(F)(F)F)n2n1)N1CCCC1	Neddylation inh 41.4 (no result: TLR4-MyD88 BLA) | Neddyl inh conf inactive
C[C@@H]1CN([C@@H](C)CO)C(=O)c2ccccc2-c2ccccc2CO[C@@H]1CN(C)Cc1ccc(Cl)c(Cl)c1	none (no result: NOD2-RIPK2 inh, TLR9-MyD88 block, Neddylation inh, TLR4-MyD88 BLA)
O=C(NCCCc1ccccc1)c1ccccc1O	Neddylation inh 41.9 | Neddyl inh conf inactive
Cc1ccc(NC(=O)Cc2ccc(OC(F)F)cc2)c(S(=O)(=O)N2CCOCC2)c1	none (no result: NOD2-RIPK2 inh, TLR9-MyD88 block, Neddylation inh, TLR4-MyD88 BLA)
COc1ccc(/C(C)=N\Nc2nc(-c3ccccc3)cc(=O)[nH]2)cc1	Neddylation inh 46 | Neddyl inh conf inactive
CCC1CCCCN1CCCNC(=O)c1c(O)nc2cc(C)ccn2c1=O (configuration not stated)	none (no result: TLR4-MyD88 BLA)

Screening results deposited in PubChem by several laboratories.
